Experimental data reported in PubChem BioAssay (NCATS).
Results filed as inconclusive are left out. Where a call stands in place of a potency, no number is given. Activity calls are given as the source filed them. Calls come from the whole dose curve; as a rule, active = well fitted inhibition curve with a large enough effect; inconclusive = small, poorly fitted or top-dose-only effect; inactive = flat fitted curve, though single readings scatter.

Test system: CRL-7250
Assay: qHTS assay to identify novel small-molecules to repurpose for Merkel cell carcinoma treatment (AID 1296009); note: nearly all actives have a fitted effect of over 60% in size
Conditions: MCC and control cell lines, CellTiter-Glo viability, 72 h; series mostly up to 92 µM
How it was run: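 After compound transfer in DMSO, plates were kept 72 hr at 37 degree celsius. Luminescent ATP signal from CellTiter-Glo served as viability measure, normalized against DMSO and no-cell controls.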

Row | SMILES | Potency | outcome
1 | O=C(O)Cc1cc(I)c(Oc2ccc(O)c(I)c2)c(I)c1 | inactive | –
2 | CC(=O)[C@H]1CC[C@H]2[C@@H]3CC=C4C[C@@H](OS(=O)(=O)O)CC[C@]4(C)[C@H]3CC[C@]12C | inactive | –
3 | CC12CC34C=CC(=O)C(C)(CCC(=O)O)C3C(CC1C4)O2 (stereo not given) | inactive | –
4 | COc1ccncc1C(=O)NC(=O)Nc1ccc(-c2ccccc2)c(C(F)(F)F)c1 | inactive | –
5 | O=C(Nc1ccccc1C(=O)NC1CCCCNC1=O)c1cc2ccccc2s1 (stereo not given) | inactive | –
6 | C/C=C(\C)C1C(C)=CC2CCC(OS(=O)(=O)O)C(C)C2C1/C=C/C=C/C(=O)O (stereo not given) | inactive | –
7 | COc1cc2ncnc(Nc3cccc(O)c3)c2cc1OC | inactive | –
8 | CC(O)(CC(=O)O)CC(=O)OCc1ccc(O[C@@H]2O[C@H](CO)[C@@H](O)[C@H](O)[C@H]2O)cc1 (stereo not given in full) | inactive | –
9 | NC(=O)[C@H]1CCCCc2c1[nH]c1ccc(Cl)cc21 | inactive | –
10 | C[C@H](C(=O)NC1CCCC1)N(C(=O)Cn1nnc(-c2ccc3c(c2)OCO3)n1)C1CCCCC1 | inactive | –
11 | C=C[C@@](C)(CCC=C(C)C)O[C@@H]1O[C@H](CO[C@@H]2OC[C@H](O)[C@H](O)[C@H]2O)[C@@H](O)[C@H](O)[C@H]1O | inactive | –
12 | CC(C)C(C(=O)N(C)C(C)C(N)=O)N(C)C(=O)C1CCCN1C(=O)/C=C/C=C/C(O)C(C)O (stereo not given) | inactive | –
13 | C=CC/C=C\C/C=C\CCCCCCCc1cccc(O)c1C(=O)O | inactive | –
14 | CC1OC(OC2C(OC3C(O[C@H]4CC[C@@]5(C)C(CC[C@]6(C)C5CC=C5C7CC(C)(C)CC(O)[C@]7(C)CC[C@]56C)C4(C)C)OC(C(=O)O)C(O)C3O)OCC(O)C2O)C(O)C(O)C1O (stereo not given in full) | – | inactive [at 9.27 µM]
15 | COc1cccc(-n2nc(C(=O)O)cc2-c2ccc(C3CCCCC3)c(Cl)c2)c1 | inactive | –
16 | NC(=O)[C@H](O[C@@H]1O[C@H](CO)[C@@H](O)[C@H](O)[C@H]1O)c1ccccc1 | inactive | –
17 | C[C@@H]1O[C@@H](O[C@H]2[C@H](O[C@H]3[C@H](O[C@H]4CC[C@@]5(C=O)C(CC[C@]6(C)C5CC=C5C7CC(C)(C)C[C@@H](O)[C@]7(C)CC[C@]56C)C4(C)C)O[C@H](C(=O)O)[C@@H](O)[C@@H]3O)OC[C@@H](O)[C@@H]2O)[C@H](O)[C@H](O)[C@H]1O (stereo not given in full) | – | inactive [at 9.27 µM]
18 | C=CC1C(OC2OC(CO)C(O)C(O)C2O)OC=C2C(=O)N3C(C(=O)O)Cc4c([nH]c5ccccc45)C3CC21 (stereo not given) | inactive | –
19 | C=C1CCC2C(C)(C)CCC[C@]2(C)[C@H]1CC/C(C)=C/C(=O)O (stereo not given in full) | inactive | –
20 | C[C@H](/C=C/[C@@]1(O)[C@H](C)CC(=O)CC1(C)C)O[C@@H]1O[C@H](CO[C@@H]2OC[C@@H](O)[C@H](O)[C@H]2O)[C@@H](O)[C@H](O)[C@H]1O | inactive | –
21 | COC1CC(O[C@H]2CC[C@@]3(C)C(=CC[C@]4(O)C3[C@H](OC(C)=O)[C@@H](OC(=O)c3ccccc3)[C@]3(C)[C@@H](C(C)=O)CC[C@@]34O)C2)OC(C)C1OC1CC(OC)C(OC2CC(OC)C(OC3OC(C)C(OC4OC(CO)C(O)C(O)C4O)C(OC)C3O)C(C)O2)C(C)O1 (stereo not given in full) | – | inactive [at 9.27 µM]
22 | CCOC(=O)c1sc(NC(=O)[C@H](C(C)C)n2c(=O)[nH]c3ccccc3c2=O)nc1C | inactive | –
23 | C=C(C)C1CCC2(C(=O)O[C@@H]3O[C@H](CO[C@@H]4O[C@H](CO)[C@@H](O)[C@H](O)[C@H]4O)[C@@H](O)[C@H](O[C@@H]4O[C@@H](C)[C@H](O)[C@@H](O)[C@H]4O)[C@H]3O)CCC3(C(=O)O)C(CCC4C5(C)CCC(O)C(C)(C)C5CCC43C)C12 (stereo not given in full) | – | inactive [at 9.27 µM]
24 | Cc1ncc([N+](=O)[O-])n1CC(O)CN1CCOCC1 (stereo not given) | inactive | –
25 | C=C(C)[C@@H]1CC[C@](C)(O)[C@@H](OC(=O)c2ccccc2)C1 | inactive | –
26 | COc1cc2ncnc(Nc3ccc(O)cc3)c2cc1OC | inactive | –
27 | C[C@@H](c1ccccc1)N(C(N)=NC#N)c1cccc2ncccc12 | inactive | –
28 | CCC(C)C(=O)O[C@@H]1[C@@H](O)[C@@H](O[C@H]2O[C@H](CO)[C@@H](O)[C@H](O)[C@H]2O)O[C@H](CO)[C@H]1O (stereo not given in full) | inactive | –
29 | CON(C)C(=O)[C@H](O)[C@H](Cc1ccccc1)NC(=O)c1cc2cc(Cl)ccc2[nH]1 | inactive | –
30 | CC1=C2CC(C)(C)CC2C(O)C2=C(C1)C(=O)OC2O (stereo not given) | inactive | –
